An excerpt weighted towards active compounds, which were near 4.6% of everything screened.
TRHR enhancer = qHTS for Small Molecule Agonists and Allosteric Enhancers of Human TRH Receptor: Primary Screen for Enhancers. AID 493056, 2011. 360,000 compounds, 0.66% hits. TRHR cells, fluo-8 calcium fluorescence, EC20 TRH enhancement. enhancement, % at 2 µM; in the data active means enhancement above about 30%; further: 0% is about no effect
Target sequence (P34981 whole entry, looked up): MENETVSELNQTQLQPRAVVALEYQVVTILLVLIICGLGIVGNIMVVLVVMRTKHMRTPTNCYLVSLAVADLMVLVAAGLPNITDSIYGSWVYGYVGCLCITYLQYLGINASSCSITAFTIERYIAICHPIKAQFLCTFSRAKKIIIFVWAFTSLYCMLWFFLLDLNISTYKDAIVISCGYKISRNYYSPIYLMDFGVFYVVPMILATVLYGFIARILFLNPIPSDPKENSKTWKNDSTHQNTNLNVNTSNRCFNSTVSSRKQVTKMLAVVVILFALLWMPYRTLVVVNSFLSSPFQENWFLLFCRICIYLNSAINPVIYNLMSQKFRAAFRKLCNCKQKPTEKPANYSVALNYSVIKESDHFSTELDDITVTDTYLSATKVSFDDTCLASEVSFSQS
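Enhancer read-out: after compound pinning and an initial kinetic agonist-mode read, an EC20 of TRH (10 nM final) was injected and fluo-8 calcium signal (Ex 480/Em 530) followed at 1 s/cycle for 100 cycles in TRHR-expressing cells.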
D1 antag = Antagonist of Human D 1 Dopamine Receptor: qHTS. HEK293 TREx D1 cells, calcium flux, dopamine EC80; active compounds read low. D(1A) dopamine receptor (Homo sapiens), P21728. 360,000 compounds, 3.2% hits. AID 504652, 2011. activity change, negative = inhibition, % at 10 µM; in the data active means activity change below about -30%; further: on the % scale 0 is the no-effect control and ±100 the full control effect
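Kinetic fluorescence of a calcium dye serves as the read-out. D1-expressing Hek293 Trex cells, induced overnight at 30 C, are exposed to compound for 180 s before an EC80 dopamine addition, then read 180 s further.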
D1 PAM = Potentiators of Human D1 Dopamine Receptor: qHTS | AID 504651, 2011 | 360,000 compounds, 0.036% hits | HEK293 TREx D1 cells, calcium flux, dopamine EC20 potentiation | D(1A) dopamine receptor (Homo sapiens), P21728 | potentiation, % at 10 µM; in the data active means potentiation above about 30%; further: 0% is about no effect
D1 agonist = Allosteric Agonists of the Human D1 Dopamine Receptor: qHTS; AID 504660, 2011; HEK293 T-REx D1 cells, calcium flux, agonist mode; 360,000 compounds, 1% hits; D(1A) dopamine receptor (Homo sapiens), P21728; activation, % at 2 µM; further: 0% is about no effect
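Agonism was scored from calcium flux recorded over 180 s (1 read/s) after pintool compound addition, following a 10-cycle baseline. Cells were inducible force-coupled HEK293 TREx D1, plated overnight at 30 C and loaded with no-wash calcium dye.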
TRHR ag = qHTS for Small Molecule Agonists and Allosteric Enhancers of Human TRH Receptor: Primary Screen for Agonists | TRHR cells, calcium flux fluo-8, FDSS agonist mode | activation, % at 2 µM | 360,000 compounds, 0.18% hits | AID 493084, 2011; further: 0% is about no effect
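Read-out: compound-evoked intracellular calcium rise in TRHR cells, fluo-8 dye, kinetic FDSS fluorescence at 1 s/cycle following a 10-cycle baseline. Cells cultured overnight before dye loading (30 min–1.5 h, RT).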
An asterisk follows results filed as active; ! = not active in a repeat. Unless noted, no stated cut-off is given here; in the data, active means activation above about 30%; inactive means the rest.

How did Cn1c(=O)[nH]c(=O)c2c1nc(CN1CCN(c3cccc(Cl)c3)CC1)n2CCCc1ccccc1 do in these assays?
TRHR enhancer: -15; D1 antag: -31*; D1 PAM: -8; D1 agonist: 2; TRHR ag: -1

How did Cc1cc(N2C(=O)c3ccc(C(=O)Nc4ccc(O)cc4C(=O)O)cc3C2=O)no1 do in these assays?
TRHR enhancer: 0; D1 antag: -35*; D1 PAM: -1; D1 agonist: 12; TRHR ag: 0

How did Cc1cc(C)cc(Nc2cc(C)nc3nc(-c4ccco4)nn23)c1 do in these assays?
TRHR enhancer: 0; D1 antag: -39*; D1 PAM: 0; D1 agonist: 3; TRHR ag: 0

Results for N#CCCn1cc(/C=N/N=C2\NC(=O)C(CC(=O)O)S2)c(-c2ccc(F)cc2)n1 (stereo not given) ?
TRHR enhancer: 4; D1 antag: -3; D1 PAM: -3; D1 agonist: 1; TRHR ag: 0

Results for Cc1ccccc1Cn1c(=O)n(-c2ccc(Cl)cc2)c(=O)c2c3c(sc21)CCCC3 ?
TRHR enhancer: 7; D1 antag: 10; D1 PAM: 2; D1 agonist: 0; TRHR ag: 0

What do the screens show for `Cc1ccc(C)c(OCCC(=O)N2CCN(S(=O)(=O)c3ccc([N+](=O)[O-])cc3)CC2)c1`?
TRHR enhancer: 0; D1 antag: -33*; D1 PAM: 2; D1 agonist: 3; TRHR ag: 0

How did O=[N+]([O-])c1cccc(P(=O)(O)c2cccc([N+](=O)[O-])c2)c1 do in these assays?
TRHR enhancer: 31*; D1 antag: 5; D1 PAM: -5; D1 agonist: 1; TRHR ag: 1

How did Cc1cccc(N2CCN(S(=O)(=O)c3ccc4c(c3)C(C(C)C)C(=O)N4)CC2)c1C (stereo not given) do in these assays?
TRHR enhancer: 2; D1 antag: -37*; D1 PAM: 0; D1 agonist: 6; TRHR ag: -1

How did COc1ccc(S(N)(=O)=O)cc1C(=O)NCCCN1CCN(c2ccccc2OC)CC1 do in these assays?
TRHR enhancer: -3; D1 antag: -12; D1 PAM: -14; D1 agonist: 2; TRHR ag: 1

What do the screens show for `O=C(Nc1n[nH]c(C(F)(F)F)n1)C1CC1`?
TRHR enhancer: -4; D1 antag: -34*; D1 PAM: -4; D1 agonist: 3; TRHR ag: -1

What do the screens show for `Cc1cc(/C=C2\C(=N)N3C(SCc4ccccc4)=NSC3=NC2=O)c(C)n1Cc1ccccc1`?
TRHR enhancer: -2; D1 antag: 2; D1 PAM: 1; D1 agonist: 2; TRHR ag: 1

How did COc1cccc(CNC(=O)c2cc3c(s2)-c2c(C)cccc2OC3)c1 do in these assays?
TRHR enhancer: 14; D1 antag: -36*; D1 PAM: -8; D1 agonist: 2; TRHR ag: 0

How did c1ccc(Nc2nc(N3CCOCC3)nc(N3CCOCC3)n2)cc1 do in these assays?
TRHR enhancer: 39*; D1 antag: -8; D1 PAM: 2; D1 agonist: 1; TRHR ag: 0

How did CCOc1ccc(N(CC(=O)Nc2ccc3c(c2)OCO3)S(=O)(=O)c2ccccc2)cc1 do in these assays?
TRHR enhancer: 13; D1 antag: -46*; D1 PAM: -2; D1 agonist: 2; TRHR ag: 0

How did N#CC(C#N)=C(Nc1ccc(F)cc1)SCc1cccc(Br)c1 do in these assays?
TRHR enhancer: -5; D1 antag: -42*; D1 PAM: -10; D1 agonist: 30; TRHR ag: 3

How did COC(=O)c1ccc(C(=O)Nc2cc(Cl)ccc2Cl)cc1NC(=O)c1ccc(N(C)C)cc1 do in these assays?
TRHR enhancer: 1; D1 antag: -26; D1 PAM: -2; D1 agonist: 2; TRHR ag: 2

How did CCn1c(C)cc(/C=C2/SC(=S)NC2=O)c1C do in these assays?
TRHR enhancer: 5; D1 antag: -2; D1 PAM: -6; D1 agonist: 16; TRHR ag: 4

How did COc1ccc(NC(=O)c2cc(-c3ccccc3)on2)cc1OC do in these assays?
TRHR enhancer: 1; D1 antag: 2; D1 PAM: 3; D1 agonist: 5; TRHR ag: 0

What do the screens show for `COc1ccc(C2CC(Cn3cc(C#N)c(=O)n(C)c3=O)ON2C)cc1` (stereo not given)?
TRHR enhancer: 14; D1 antag: -34*; D1 PAM: -8; D1 agonist: 0; TRHR ag: 0

Results for Cc1ccc(C(=O)Nc2c(N)nc(SCC(=O)Nc3cc(C)on3)[nH]c2=O)cc1 ?
TRHR enhancer: -3; D1 antag: -8; D1 PAM: -2; D1 agonist: 2; TRHR ag: 1

What do the screens show for `Clc1ccccc1N=C1SCCS1`?
TRHR enhancer: -3; D1 antag: 7; D1 PAM: 8; D1 agonist: 36*; TRHR ag: -1

How did Cc1onc(-c2ccccc2)c1C(=O)c1c[nH]c(C(=O)NCc2ccncc2)c1 do in these assays?
TRHR enhancer: 1; D1 antag: -89*; D1 PAM: -4; D1 agonist: -1; TRHR ag: 0

Results for COc1ccc(C2=NN(C(=O)c3cccs3)C(O)(C(F)(F)F)C2)cc1 (stereo not given) ?
TRHR enhancer: -6; D1 antag: 0; D1 PAM: -6; D1 agonist: 3; TRHR ag: -1

How did NC(=O)C[n+]1cccc(C(=O)Nc2ccccc2)c1 do in these assays?
TRHR enhancer: 7; D1 antag: -3; D1 PAM: -2; D1 agonist: 7; TRHR ag: 0

What do the screens show for `O=C(CN1CCN(c2ccccc2)CC1)c1ccc2cc[nH]c2c1`?
TRHR enhancer: -3; D1 antag: -36*; D1 PAM: -6; D1 agonist: 5; TRHR ag: 4

Results for NC(=O)C1CN(C(=O)c2nn(Cc3ccccc3)c(=O)c3ccccc23)c2ccccc2O1 (stereo not given) ?
TRHR enhancer: 37*; D1 antag: 26; D1 PAM: 5; D1 agonist: 5; TRHR ag: 0

Results for CCOC(=O)C1CCCN(C(=O)Cn2c(=O)c3cccn3c3cccnc32)C1 (stereo not given) ?
TRHR enhancer: -1; D1 antag: -1; D1 PAM: 6; D1 agonist: 2; TRHR ag: 1

How did OC(CC#CCN1CCOCC1)(c1ccccc1)c1ccccc1 do in these assays?
TRHR enhancer: -2; D1 antag: -31*; D1 PAM: -7; D1 agonist: -3; TRHR ag: 0

Source: PubChem BioAssay
